Data taken from PubChem BioAssay.
Values without a mark were called inactive.

Experiment: plasmodial surface anion channel blockers, osmotic lysis – cell-based, P. falciparum Indochina, OD700, 2 h, primary screen (AID 1155);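 note: lysis reports solute entry through the parasite surface anion channel PSAC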
Settings: P. falciparum Indochina infected erythrocytes, higher = more signal, called active from +8 up or from −8 down

Compared with `Cc1cc2c(nc1C)CCCCN2CC(C)ON=C[C@@H](C)[C@H](OCc1ccccc1)C(C)C` (stereo not given in full), `CC(C)[C@@H](OCc1ccccc1)[C@H](C)C=NOC[C@@H](O)COCc1ccco1` is lower in z-score: 0.147 for the first, -0.332 for the second.

Going from `CO[C@@H]1C=CCC(=O)N2CCC[C@H]2C(=O)OC[C@@H](C)C(=O)OC[C@H]1C` to `CO[C@@H]1C=CCC(=O)N[C@@H](C)C(=O)OC[C@@H](OC)[C@H](C)CCCC(=O)OC[C@H]1C`, the z-score falls from 0.155 to -1.22.

Compared with `COc1ccc(COC(=O)NN=C2C[C@@H](O)[C@@H](O)[C@@H]3[C@@H]4C(=O)N(c5ccc(F)cc5F)C(=O)[C@@H]4CC[C@H]23)cc1`, `COc1ccc(COC(=O)NN=C2C[C@@H](O)[C@@H](O)[C@@H]3[C@@H]4C(=O)N(C5CCCCC5)C(=O)[C@@H]4CC[C@H]23)cc1` is lower in z-score: 4.98 for the first, 1.51 for the second.

Going from `O=C1[C@H]2[C@H]3[C@H](O)[C@H](O)CC(=NOCc4ccccc4)[C@@H]3CC[C@H]2C(=O)N1C[C@@H]1CCCO1` to `CC(C)=CCCC(C)=CCON=C1C[C@@H](O)[C@@H](O)[C@@H]2[C@@H]3C(=O)N(C4CCCCC4)C(=O)[C@@H]3CC[C@@H]12`, the z-score rises from 0.141 to 0.677.

First: CC(C)=CCCC(C)=CCON=C1C[C@@H](O)[C@@H](O)[C@@H]2[C@@H]3C(=O)N(C(C)(C)C)C(=O)[C@@H]3CC[C@H]12
Second: CCOC(=O)[C@H](Cc1ccccc1)NC(=O)CCC1CC(OC(=O)NCCc2ccc(F)cc2)CC2(CCCC(COC(=O)NCCc3ccccc3OC)O2)O1 (stereo not given in full)
The z-score of the first is higher: 0.28 for the first, 0.136 for the second.
